Results reported in the supplement of paper PMC10849652.
Of roughly 8,800 targets only a part is listed; those with a hit were picked by preference. About 0.5% of all pairs of compound and target were hits. Unmarked numbers belong to inactive results.

How the values were obtained:
Assay in all cases: log2 fold change, soluble protein after heating vs DMSO (PISA); higher = thermal stabilisation; K562 lysate, 10 uM; active = over 0.2 and 3.5 SD of the protein, either way, in both replicates (recomputed)
ibrutinib = compound: C=CC(=O)N1CCC[C@@H](n2nc(-c3ccc(Oc4ccccc4)cc3)c3c(N)ncnc32)C1 [ibrutinib]
Summary of the method: (§1)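 Values give the log-two fold change in thermal stability against solvent controls, from duplicates. Crude K562 extract at 1 mg/mL protein, made by dounce homogenisation in PBS pH 7.4 with 1 mM MgCl2, was treated with 10 μM compound for 30 min. After 3 min heating across 48°C-58°C, aliquots were pooled, adjusted to 0.5% NP-40 at 4°C and centrifuged at 21,000xg for 90 min. The supernatant was measured by TMTpro 16plex LC-MS/MS with channel sums equalised.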

[1] = compound: CC(=O)c1cnc2ccc(-c3cc(Cl)c(O)c(Cl)c3)nc2c1N[C@H]1CC[C@H](CN(C)C)CC1
Summary of the method: as §1

ralimetinib = compound: CC(C)(C)Cn1c(N)nc2ccc(-c3[nH]c(C(C)(C)C)nc3-c3ccc(F)cc3)nc21 [ralimetinib]
Summary of the method: as §1

[2] = compound: CC(C)(O)CC(=O)NCCn1ccc2ncnc(Nc3ccc(Oc4cccc(C(F)(F)F)c4)c(Cl)c3)c21
Summary of the method: as §1

[3] = compound: CC(C)C1=C2N=C(C=C(N2N=C1)NCC3=CC=CC=C3)NCCCCCCN
Summary of the method: as §1

[4] = compound: CC1=C(C(CC(=O)N1)C2=CC=C(C=C2)C(F)(F)F)C(=O)NC3=C(C=C4C(=C3)C=NN4)F
Summary of the method: as §1

[5] = compound: CC1=C(C2=C(C=C1)C(=O)C3=CC=CC=C3N2CCCN)C
Summary of the method: as §1

[6] = compound: CC1=C(C=C(C=C1)NC(=O)C2=CC(=CC=C2)C(C)(C)C#N)NC3=CC4=C(C=C3)N=CN(C4=O)C
Summary of the method: as §1

[7] = compound: CC1=C(C=C(C=C1)NC(=O)C2=CC(=CC=C2)N(C)C)NC(=O)C3=CC=C(C=C3)O
Summary of the method: as §1

[8] = compound: CC1=CC=C(C=C1)SC2=C3C=C(SC3=CN=C2)C(=O)N
Summary of the method: as §1

vemurafenib = compound: CCCS(=O)(=O)Nc1ccc(F)c(C(=O)c2c[nH]c3ncc(-c4ccc(Cl)cc4)cc23)c1F [vemurafenib]
Summary of the method: as §1

[9] = compound: CCCS(=O)(=O)Nc1ccc(F)c(C(=O)c2c[nH]c3ncc(Cl)cc23)c1F
Summary of the method: as §1

barasertib = compound: CCN(CCCOc1ccc2c(Nc3cc(CC(=O)Nc4cccc(F)c4)[nH]n3)ncnc2c1)CCOP(=O)(O)O [barasertib]
Summary of the method: as §1

[10] = compound: CC[C@@H]1C(=O)N(C)c2cnc(Nc3ccc(C(=O)NC4CCN(C)CC4)cc3OC)nc2N1C1CCCC1
Summary of the method: as §1

volasertib = compound: CC[C@@H]1C(=O)N(C)c2cnc(Nc3ccc(C(=O)N[C@H]4CC[C@H](N5CCN(CC6CC6)CC5)CC4)cc3OC)nc2N1C(C)C [volasertib]
Summary of the method: as §1

[11] = compound: CCn1c(C(=O)N(C2CC2)C2CC2)cc2c3c(ncn3C)c(Nc3cc(C)n(C)n3)nc21
Summary of the method: as §1

[12] = compound: CCn1cc(-c2ccnc3[nH]c(-c4cccc(CN(C)C)c4)cc23)c(-c2ccc(NC(=O)N(C)C)cc2)n1
Summary of the method: as §1

[13] = compound: CN1CCC(CNc2ccc3ncc(-c4cccc(OC(F)(F)F)c4)n3n2)CC1
Summary of the method: as §1

saracatinib = compound: CN1CCN(CCOc2cc(OC3CCOCC3)c3c(Nc4c(Cl)ccc5c4OCO5)ncnc3c2)CC1 [saracatinib]
Summary of the method: as §1

sotrastaurin = compound: CN1CCN(c2nc(C3=C(c4c[nH]c5ccccc45)C(=O)NC3=O)c3ccccc3n2)CC1 [sotrastaurin]
Summary of the method: as §1

Target: MORC2 (UniProt Q9Y6X9)
Sequence of UniProt Q9Y6X9 (Q9Y6X9 whole entry, looked up): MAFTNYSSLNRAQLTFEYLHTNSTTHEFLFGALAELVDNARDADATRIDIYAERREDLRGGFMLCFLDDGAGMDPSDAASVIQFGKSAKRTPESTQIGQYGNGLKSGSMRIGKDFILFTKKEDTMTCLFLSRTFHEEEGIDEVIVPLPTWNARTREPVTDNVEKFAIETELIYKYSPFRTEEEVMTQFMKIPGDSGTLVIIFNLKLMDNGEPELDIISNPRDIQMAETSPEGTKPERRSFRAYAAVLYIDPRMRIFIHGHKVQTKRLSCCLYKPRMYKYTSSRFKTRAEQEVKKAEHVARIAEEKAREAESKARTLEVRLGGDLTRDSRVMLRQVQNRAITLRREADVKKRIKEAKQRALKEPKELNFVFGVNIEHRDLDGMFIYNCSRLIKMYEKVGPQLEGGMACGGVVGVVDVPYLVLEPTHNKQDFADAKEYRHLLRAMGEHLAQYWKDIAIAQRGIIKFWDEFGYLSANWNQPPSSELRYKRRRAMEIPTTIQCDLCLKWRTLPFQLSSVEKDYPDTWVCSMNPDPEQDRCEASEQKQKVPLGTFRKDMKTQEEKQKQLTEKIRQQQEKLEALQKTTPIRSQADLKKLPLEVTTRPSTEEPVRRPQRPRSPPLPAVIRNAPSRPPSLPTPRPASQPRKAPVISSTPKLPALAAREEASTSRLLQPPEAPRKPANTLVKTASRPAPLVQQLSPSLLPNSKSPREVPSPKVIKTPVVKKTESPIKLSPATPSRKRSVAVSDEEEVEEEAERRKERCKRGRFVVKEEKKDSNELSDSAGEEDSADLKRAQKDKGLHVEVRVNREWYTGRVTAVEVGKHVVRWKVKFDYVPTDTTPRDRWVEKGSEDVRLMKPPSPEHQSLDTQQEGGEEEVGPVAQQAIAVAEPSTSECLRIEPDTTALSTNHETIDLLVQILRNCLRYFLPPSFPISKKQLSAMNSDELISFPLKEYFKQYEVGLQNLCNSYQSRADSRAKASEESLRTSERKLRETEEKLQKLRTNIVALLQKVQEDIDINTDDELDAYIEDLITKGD
- log2 fold change (ibrutinib): 0.065
- log2 fold change [1]: 0.02
- log2 fold change (ralimetinib): 0.054
- log2 fold change [2]: -0.035
- log2 fold change [3]: -0.039
- log2 fold change [4]: -0.001
- log2 fold change [5]: -0.026
- log2 fold change [6]: -0.037
- log2 fold change [7]: 0.072
- log2 fold change [8]: 0.004
- log2 fold change (vemurafenib): 0.049
- log2 fold change [9]: 0.01
- log2 fold change (barasertib): 0.054
- log2 fold change [10]: 0.022
- log2 fold change (volasertib): 0.002
- log2 fold change [11]: -0.006
- log2 fold change [12]: -0.041
- log2 fold change [13]: 0.008
- log2 fold change (saracatinib): 0.042
- log2 fold change (sotrastaurin): 0.037

Target: MBOAT2 (UniProt Q6ZWT7)
Sequence of UniProt Q6ZWT7 (Q6ZWT7 whole entry, looked up): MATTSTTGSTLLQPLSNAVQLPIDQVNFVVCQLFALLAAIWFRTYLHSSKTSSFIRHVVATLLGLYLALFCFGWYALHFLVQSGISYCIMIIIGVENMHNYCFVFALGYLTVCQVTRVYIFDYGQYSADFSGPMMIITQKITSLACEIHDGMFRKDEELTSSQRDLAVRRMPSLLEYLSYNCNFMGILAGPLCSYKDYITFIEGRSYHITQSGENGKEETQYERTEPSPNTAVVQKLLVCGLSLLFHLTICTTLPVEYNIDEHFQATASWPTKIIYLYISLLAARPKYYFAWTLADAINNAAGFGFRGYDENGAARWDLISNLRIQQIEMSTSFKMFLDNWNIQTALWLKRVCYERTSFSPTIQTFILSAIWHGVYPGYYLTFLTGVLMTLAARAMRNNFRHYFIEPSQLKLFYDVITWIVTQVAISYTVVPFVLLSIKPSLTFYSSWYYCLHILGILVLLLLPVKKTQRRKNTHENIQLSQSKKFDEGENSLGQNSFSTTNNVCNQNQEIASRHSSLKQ
- log2 fold change (ibrutinib): -0.092
- log2 fold change [1]: -0.039
- log2 fold change (ralimetinib): 0.137
- log2 fold change [2]: 0.047
- log2 fold change [3]: -0.047
- log2 fold change [4]: 0.034
- log2 fold change [5]: 0.031
- log2 fold change [6]: 0.008
- log2 fold change [7]: -0.117
- log2 fold change [8]: 0.096
- log2 fold change (vemurafenib): 0.02
- log2 fold change [9]: -0.01
- log2 fold change (barasertib): 0.121
- log2 fold change [10]: 0.159
- log2 fold change (volasertib): -0.103
- log2 fold change [11]: -0.015
- log2 fold change [12]: -0.251
- log2 fold change [13]: 0.026
- log2 fold change (saracatinib): 0.045
- log2 fold change (sotrastaurin): 0.284

Target: LRRC40 (UniProt Q9H9A6)
Sequence of UniProt Q9H9A6 (Q9H9A6 whole entry, looked up): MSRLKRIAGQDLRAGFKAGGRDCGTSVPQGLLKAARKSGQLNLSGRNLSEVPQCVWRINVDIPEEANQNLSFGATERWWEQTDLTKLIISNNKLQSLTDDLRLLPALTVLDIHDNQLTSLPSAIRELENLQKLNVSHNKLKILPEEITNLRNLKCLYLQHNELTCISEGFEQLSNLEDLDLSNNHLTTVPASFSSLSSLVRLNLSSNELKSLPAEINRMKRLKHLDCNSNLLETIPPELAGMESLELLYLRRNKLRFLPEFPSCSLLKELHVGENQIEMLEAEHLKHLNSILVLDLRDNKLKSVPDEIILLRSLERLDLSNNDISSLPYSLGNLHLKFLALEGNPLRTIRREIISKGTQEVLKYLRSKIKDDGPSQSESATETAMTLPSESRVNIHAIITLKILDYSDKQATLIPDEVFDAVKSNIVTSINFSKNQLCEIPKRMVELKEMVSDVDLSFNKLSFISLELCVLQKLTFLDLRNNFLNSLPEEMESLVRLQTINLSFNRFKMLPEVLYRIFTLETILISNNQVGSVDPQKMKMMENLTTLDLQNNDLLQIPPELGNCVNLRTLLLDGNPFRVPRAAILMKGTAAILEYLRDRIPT
- log2 fold change (ibrutinib): 0.017
- log2 fold change [1]: 0.011
- log2 fold change (ralimetinib): 0.019
- log2 fold change [2]: 0.025
- log2 fold change [3]: -0.011
- log2 fold change [4]: 0.015
- log2 fold change [5]: 0.002
- log2 fold change [6]: -0.073
- log2 fold change [7]: 0.01
- log2 fold change [8]: -0.007
- log2 fold change (vemurafenib): 0.004
- log2 fold change [9]: 0.015
- log2 fold change (barasertib): 0.034
- log2 fold change [10]: -0.024
- log2 fold change (volasertib): -0.011
- log2 fold change [11]: 0.018
- log2 fold change [12]: 0.052
- log2 fold change [13]: -0.052
- log2 fold change (saracatinib): 0
- log2 fold change (sotrastaurin): 0.021

Target: LYRM4 (UniProt Q9HD34)
Sequence of UniProt Q9HD34 (Q9HD34 whole entry, looked up): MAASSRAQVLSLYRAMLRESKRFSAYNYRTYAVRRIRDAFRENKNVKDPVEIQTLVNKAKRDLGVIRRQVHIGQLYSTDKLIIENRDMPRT
- log2 fold change (ibrutinib): 0.015
- log2 fold change [1]: 0.034
- log2 fold change (ralimetinib): -0.036
- log2 fold change [2]: -0.042
- log2 fold change [3]: 0.017
- log2 fold change [4]: 0.017
- log2 fold change [5]: -0.027
- log2 fold change [6]: 0.109
- log2 fold change [7]: -0.034
- log2 fold change [8]: -0.009
- log2 fold change (vemurafenib): 0.026
- log2 fold change [9]: 0.015
- log2 fold change (barasertib): -0.04
- log2 fold change [10]: -0.051
- log2 fold change (volasertib): 0.021
- log2 fold change [11]: 0.03
- log2 fold change [12]: 0.715 (active)
- log2 fold change [13]: -0.035
- log2 fold change (saracatinib): 0.007
- log2 fold change (sotrastaurin): -0.05

Target: LRCH3 (UniProt Q96II8)
Sequence of UniProt Q96II8 (Q96II8 whole entry, looked up): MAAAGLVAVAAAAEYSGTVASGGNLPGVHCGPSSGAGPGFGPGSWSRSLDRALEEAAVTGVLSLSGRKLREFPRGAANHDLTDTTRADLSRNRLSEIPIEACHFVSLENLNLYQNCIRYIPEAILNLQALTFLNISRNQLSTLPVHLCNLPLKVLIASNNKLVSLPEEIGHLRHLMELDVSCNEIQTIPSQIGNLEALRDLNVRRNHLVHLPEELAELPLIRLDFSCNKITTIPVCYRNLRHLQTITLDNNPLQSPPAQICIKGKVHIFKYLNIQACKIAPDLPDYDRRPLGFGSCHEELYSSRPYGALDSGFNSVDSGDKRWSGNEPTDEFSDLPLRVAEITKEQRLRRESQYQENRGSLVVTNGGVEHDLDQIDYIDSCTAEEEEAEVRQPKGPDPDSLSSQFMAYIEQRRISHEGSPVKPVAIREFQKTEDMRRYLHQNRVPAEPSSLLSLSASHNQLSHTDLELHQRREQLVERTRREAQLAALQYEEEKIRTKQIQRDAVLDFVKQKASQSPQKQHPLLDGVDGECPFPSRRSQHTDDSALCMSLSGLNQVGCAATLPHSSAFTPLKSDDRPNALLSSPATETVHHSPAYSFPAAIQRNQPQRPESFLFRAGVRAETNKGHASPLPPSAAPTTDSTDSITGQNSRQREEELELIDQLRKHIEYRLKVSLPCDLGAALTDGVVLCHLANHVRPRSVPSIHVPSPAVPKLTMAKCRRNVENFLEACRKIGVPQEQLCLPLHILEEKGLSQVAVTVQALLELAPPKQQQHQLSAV
- log2 fold change (ibrutinib): -0.052
- log2 fold change [1]: -0.016
- log2 fold change (ralimetinib): -0.004
- log2 fold change [2]: -0.017
- log2 fold change [3]: 0.015
- log2 fold change [4]: -0.015
- log2 fold change [5]: -0.025
- log2 fold change [6]: 0.047
- log2 fold change [7]: 0.07
- log2 fold change [8]: 0.034
- log2 fold change (vemurafenib): -0.009
- log2 fold change [9]: -0.01
- log2 fold change (barasertib): 0.03
- log2 fold change [10]: -0.051
- log2 fold change (volasertib): -0.058
- log2 fold change [11]: -0.022
- log2 fold change [12]: 0.022
- log2 fold change [13]: -0.031
- log2 fold change (saracatinib): 0.004
- log2 fold change (sotrastaurin): -0.047

Target: KIFC1 (UniProt Q9BW19)
Sequence of UniProt Q9BW19 (Q9BW19 whole entry, looked up): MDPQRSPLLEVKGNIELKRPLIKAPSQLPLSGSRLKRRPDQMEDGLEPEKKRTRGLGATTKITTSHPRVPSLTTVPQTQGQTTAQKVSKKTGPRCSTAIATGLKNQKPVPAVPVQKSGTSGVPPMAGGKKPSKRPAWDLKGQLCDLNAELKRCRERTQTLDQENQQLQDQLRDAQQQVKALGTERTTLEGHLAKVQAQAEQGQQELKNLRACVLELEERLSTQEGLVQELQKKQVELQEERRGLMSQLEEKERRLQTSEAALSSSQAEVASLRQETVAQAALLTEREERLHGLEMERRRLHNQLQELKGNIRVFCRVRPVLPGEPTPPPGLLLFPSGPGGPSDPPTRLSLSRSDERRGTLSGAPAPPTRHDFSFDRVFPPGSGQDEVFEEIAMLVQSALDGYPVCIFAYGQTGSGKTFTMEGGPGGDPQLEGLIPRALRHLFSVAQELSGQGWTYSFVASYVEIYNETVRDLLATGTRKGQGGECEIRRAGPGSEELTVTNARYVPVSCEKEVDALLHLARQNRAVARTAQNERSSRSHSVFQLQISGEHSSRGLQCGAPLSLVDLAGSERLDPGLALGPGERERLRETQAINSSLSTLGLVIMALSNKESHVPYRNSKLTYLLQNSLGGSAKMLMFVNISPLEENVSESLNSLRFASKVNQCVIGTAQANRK
- log2 fold change (ibrutinib): 0.021
- log2 fold change [1]: -0.002
- log2 fold change (ralimetinib): -0.025
- log2 fold change [2]: 0.007
- log2 fold change [3]: -0.012
- log2 fold change [4]: -0.009
- log2 fold change [5]: 0.004
- log2 fold change [6]: 0.002
- log2 fold change [7]: 0.011
- log2 fold change [8]: 0.002
- log2 fold change (vemurafenib): -0.008
- log2 fold change [9]: 0.037
- log2 fold change (barasertib): 0.002
- log2 fold change [10]: 0.006
- log2 fold change (volasertib): -0.084
- log2 fold change [11]: -0.031
- log2 fold change [12]: -0.045
- log2 fold change [13]: -0.031
- log2 fold change (saracatinib): 0.021
- log2 fold change (sotrastaurin): 0.071

Target: MARK3 (UniProt P27448)
Sequence of UniProt P27448 (P27448 whole entry, looked up): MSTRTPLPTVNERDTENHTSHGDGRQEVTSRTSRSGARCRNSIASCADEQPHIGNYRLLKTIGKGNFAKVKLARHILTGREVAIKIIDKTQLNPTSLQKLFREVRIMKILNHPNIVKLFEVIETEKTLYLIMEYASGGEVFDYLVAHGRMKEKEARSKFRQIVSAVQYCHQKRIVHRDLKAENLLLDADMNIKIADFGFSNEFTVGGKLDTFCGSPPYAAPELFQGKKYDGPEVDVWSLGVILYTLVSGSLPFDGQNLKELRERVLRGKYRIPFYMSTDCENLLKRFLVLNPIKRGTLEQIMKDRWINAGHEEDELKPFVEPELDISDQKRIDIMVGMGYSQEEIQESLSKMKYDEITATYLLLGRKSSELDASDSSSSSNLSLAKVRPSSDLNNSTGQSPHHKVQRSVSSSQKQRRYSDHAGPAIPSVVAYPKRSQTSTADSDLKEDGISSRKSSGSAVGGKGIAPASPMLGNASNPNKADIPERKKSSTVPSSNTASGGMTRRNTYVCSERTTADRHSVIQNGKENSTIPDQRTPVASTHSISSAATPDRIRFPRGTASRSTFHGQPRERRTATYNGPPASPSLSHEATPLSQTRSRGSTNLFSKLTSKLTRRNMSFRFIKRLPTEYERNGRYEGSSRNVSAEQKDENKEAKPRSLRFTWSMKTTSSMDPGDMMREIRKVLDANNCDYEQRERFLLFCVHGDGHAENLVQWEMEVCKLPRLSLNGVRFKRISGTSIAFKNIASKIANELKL
- log2 fold change (ibrutinib): 0.03
- log2 fold change [1]: -0.081
- log2 fold change (ralimetinib): 0.028
- log2 fold change [2]: -0.016
- log2 fold change [3]: 0.041
- log2 fold change [4]: 0.005
- log2 fold change [5]: -0.009
- log2 fold change [6]: 0.075
- log2 fold change [7]: 0.016
- log2 fold change [8]: 0
- log2 fold change (vemurafenib): -0.003
- log2 fold change [9]: 0.036
- log2 fold change (barasertib): -0.001
- log2 fold change [10]: 0.038
- log2 fold change (volasertib): 0.042
- log2 fold change [11]: 0.005
- log2 fold change [12]: -0.114
- log2 fold change [13]: -0.237
- log2 fold change (saracatinib): -0.015
- log2 fold change (sotrastaurin): -0.228

Target: LYAR (UniProt Q9NX58)
Sequence of UniProt Q9NX58 (Q9NX58 whole entry, looked up): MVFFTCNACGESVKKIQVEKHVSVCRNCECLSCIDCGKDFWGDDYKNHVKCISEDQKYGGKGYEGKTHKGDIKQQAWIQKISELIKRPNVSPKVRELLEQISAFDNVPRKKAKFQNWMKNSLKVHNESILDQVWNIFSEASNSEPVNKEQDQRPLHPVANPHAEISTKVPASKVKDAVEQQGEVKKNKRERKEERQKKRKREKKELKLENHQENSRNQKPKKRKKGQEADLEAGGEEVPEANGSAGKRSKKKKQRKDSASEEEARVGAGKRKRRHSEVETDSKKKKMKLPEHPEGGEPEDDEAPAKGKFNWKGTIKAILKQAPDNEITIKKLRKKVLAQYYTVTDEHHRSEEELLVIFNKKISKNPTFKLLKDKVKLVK
- log2 fold change (ibrutinib): -0.009
- log2 fold change [1]: -0.035
- log2 fold change (ralimetinib): -0.011
- log2 fold change [2]: 0.016
- log2 fold change [3]: 0.004
- log2 fold change [4]: 0.03
- log2 fold change [5]: -0.012
- log2 fold change [6]: 0.016
- log2 fold change [7]: 0.015
- log2 fold change [8]: 0.038
- log2 fold change (vemurafenib): 0.011
- log2 fold change [9]: 0.005
- log2 fold change (barasertib): -0.024
- log2 fold change [10]: 0.005
- log2 fold change (volasertib): 0.003
- log2 fold change [11]: -0.027
- log2 fold change [12]: 0.312 (active)
- log2 fold change [13]: -0.128
- log2 fold change (saracatinib): 0.028
- log2 fold change (sotrastaurin): -0.039
